Compound activity from PubChem BioAssay.
mHTT-CaM PPI inh = disrupts binding of mutant huntingtin to calmodulin; P42858; AlphaScreen His-mHTT/GST-CaM binding, luminescence; inhibition, % at 15 µM; 190,000 tested, 3.6% active
Target sequence (P42858 whole entry, looked up, change not shown): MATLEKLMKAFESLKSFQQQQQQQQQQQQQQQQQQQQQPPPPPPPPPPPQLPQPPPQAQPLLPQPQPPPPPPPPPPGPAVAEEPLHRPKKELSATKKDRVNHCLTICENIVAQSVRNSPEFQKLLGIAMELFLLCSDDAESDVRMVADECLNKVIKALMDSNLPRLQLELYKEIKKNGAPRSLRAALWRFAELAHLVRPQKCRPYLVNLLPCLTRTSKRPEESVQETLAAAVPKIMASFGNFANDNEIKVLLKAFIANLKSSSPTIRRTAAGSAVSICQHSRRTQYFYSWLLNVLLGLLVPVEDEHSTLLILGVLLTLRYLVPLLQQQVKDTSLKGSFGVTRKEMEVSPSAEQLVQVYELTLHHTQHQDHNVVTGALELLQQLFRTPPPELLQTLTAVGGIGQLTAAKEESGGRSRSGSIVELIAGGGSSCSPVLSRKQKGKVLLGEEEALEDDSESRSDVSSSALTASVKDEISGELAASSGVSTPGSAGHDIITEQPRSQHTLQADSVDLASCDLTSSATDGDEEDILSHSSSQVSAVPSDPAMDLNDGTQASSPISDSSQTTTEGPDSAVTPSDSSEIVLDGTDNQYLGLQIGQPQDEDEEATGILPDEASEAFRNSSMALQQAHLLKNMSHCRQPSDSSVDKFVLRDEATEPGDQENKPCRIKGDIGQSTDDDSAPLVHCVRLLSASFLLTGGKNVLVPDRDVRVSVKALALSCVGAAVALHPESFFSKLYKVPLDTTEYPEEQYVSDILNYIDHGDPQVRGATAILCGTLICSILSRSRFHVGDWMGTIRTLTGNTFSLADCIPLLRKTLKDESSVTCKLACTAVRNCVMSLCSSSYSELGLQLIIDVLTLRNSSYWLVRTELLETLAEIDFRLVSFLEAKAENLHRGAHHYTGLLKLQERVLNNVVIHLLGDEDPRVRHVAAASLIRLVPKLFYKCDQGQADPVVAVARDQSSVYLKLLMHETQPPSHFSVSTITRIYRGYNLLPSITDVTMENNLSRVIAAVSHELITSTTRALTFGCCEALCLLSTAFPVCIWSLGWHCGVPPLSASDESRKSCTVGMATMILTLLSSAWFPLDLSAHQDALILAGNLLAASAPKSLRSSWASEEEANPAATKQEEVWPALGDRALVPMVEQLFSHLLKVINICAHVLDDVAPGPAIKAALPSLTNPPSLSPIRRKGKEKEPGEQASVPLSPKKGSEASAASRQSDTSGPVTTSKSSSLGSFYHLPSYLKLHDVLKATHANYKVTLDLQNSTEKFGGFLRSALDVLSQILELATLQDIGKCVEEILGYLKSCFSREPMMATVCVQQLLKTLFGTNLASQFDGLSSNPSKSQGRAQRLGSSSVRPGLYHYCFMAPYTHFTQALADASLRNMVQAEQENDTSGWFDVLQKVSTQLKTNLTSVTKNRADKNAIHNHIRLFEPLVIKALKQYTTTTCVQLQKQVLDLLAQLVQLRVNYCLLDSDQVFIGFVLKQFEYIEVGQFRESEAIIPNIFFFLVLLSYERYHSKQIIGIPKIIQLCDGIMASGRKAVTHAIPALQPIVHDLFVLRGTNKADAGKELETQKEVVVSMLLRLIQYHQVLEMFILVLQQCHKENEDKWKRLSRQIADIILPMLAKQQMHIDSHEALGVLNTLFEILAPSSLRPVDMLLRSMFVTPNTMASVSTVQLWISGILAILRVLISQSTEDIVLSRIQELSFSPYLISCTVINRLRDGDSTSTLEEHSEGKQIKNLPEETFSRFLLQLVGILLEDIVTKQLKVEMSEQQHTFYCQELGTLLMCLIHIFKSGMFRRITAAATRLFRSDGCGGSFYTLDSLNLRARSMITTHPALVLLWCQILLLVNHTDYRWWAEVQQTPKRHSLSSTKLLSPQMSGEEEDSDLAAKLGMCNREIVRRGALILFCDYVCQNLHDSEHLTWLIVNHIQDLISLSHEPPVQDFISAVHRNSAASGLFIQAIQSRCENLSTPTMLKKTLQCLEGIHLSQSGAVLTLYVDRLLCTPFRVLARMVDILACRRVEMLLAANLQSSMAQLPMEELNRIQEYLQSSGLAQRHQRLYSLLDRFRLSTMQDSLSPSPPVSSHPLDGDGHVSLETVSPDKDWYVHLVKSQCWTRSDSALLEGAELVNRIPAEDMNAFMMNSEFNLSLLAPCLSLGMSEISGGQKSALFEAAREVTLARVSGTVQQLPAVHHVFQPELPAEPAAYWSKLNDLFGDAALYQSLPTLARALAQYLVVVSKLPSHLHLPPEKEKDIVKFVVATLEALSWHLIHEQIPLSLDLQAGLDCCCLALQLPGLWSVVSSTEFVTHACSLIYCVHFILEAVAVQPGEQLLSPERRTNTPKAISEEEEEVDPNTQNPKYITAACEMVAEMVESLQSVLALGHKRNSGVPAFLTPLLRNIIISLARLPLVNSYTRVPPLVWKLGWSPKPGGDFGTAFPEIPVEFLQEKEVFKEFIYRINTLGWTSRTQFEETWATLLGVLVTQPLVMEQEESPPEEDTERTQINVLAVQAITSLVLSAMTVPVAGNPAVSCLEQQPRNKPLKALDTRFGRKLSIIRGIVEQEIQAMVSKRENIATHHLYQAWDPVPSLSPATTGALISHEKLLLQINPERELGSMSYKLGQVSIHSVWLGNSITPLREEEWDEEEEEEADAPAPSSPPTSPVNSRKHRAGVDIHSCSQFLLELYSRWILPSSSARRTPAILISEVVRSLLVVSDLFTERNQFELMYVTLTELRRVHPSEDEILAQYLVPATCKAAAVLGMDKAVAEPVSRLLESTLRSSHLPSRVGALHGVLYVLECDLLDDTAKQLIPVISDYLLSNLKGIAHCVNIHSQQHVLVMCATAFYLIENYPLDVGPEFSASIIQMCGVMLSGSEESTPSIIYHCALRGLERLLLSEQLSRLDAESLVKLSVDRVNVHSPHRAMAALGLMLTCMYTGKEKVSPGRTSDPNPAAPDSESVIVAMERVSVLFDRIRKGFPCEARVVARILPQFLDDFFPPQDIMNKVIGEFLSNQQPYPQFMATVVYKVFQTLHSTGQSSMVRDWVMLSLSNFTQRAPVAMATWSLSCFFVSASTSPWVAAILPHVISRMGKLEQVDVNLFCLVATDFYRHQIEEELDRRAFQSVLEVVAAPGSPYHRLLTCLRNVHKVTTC
Pf apPOL inh = Pf-apPOL DNA polymerase inhibition. Recombinant Pf-apPOL, molecular beacon fluorescence, 1.5 h. inhibition, % at 10 µM. 210,000 tested, 0.25% active
A number is an active result; - = inactive; . = no result given; ! = not confirmed by another sample. Compounds with a hit are over-represented: about 3.6% of the library has one in this group of screens. No stated cut-off is given here; in the data, active means inhibition above about 50%; inactive means the rest.

SMILES | mHTT-CaM PPI inh | Pf apPOL inh
Cn1nc(-c2nc(-c3cccc(F)c3)no2)c2c1CCN(C(=O)c1cccnc1)C2 | - | -
Cc1cccc(N2CCN(C(=O)c3ccc(-c4cccnc4)nc3)CC2)c1C | 64.3 | -
CCCCC(=O)NCc1ccc(OC)cc1 | - | -
COC(=O)c1ccc(C(=O)OC)c(NC(=O)c2ccc(-n3cnnn3)cc2)c1 | - | -
CC1C(=O)C2(CCCCC2)C(=O)OC1c1ccc(Cl)cc1 (configuration not stated) | - | -
CC1=CC(=O)C(Br)=CC1=NS(=O)(=O)c1ccc(C)cc1 | 64 | -
O=C(Nc1ccc(Cl)cc1)N1CCCC(c2nnc(Cc3ccc(F)cc3)o2)C1 (configuration not stated) | - | -
CCc1nnc(NC(=O)c2ccccc2Cl)s1 | - | -
CC1(C)CC(NC(=O)c2cccs2)CC(C)(CNC(=O)c2cccs2)C1 (configuration not stated) | - | -
CCN1c2ccc(C)cc2C(=O)NC12CCN(C(=O)c1cc(C)cc(C)c1)CC2 | - | -
CCCCCOc1ccc(/C=c2\sc3nc(-c4cccnc4)nn3c2=O)cc1OC | - | -
COc1ccc(/C=C2\CC/C(=C\c3ccc(OC)c(OC)c3)C2=O)cc1OC | - | -
CC(C)c1ccc(NC(=O)c2ccc(Cl)cc2[N+](=O)[O-])cc1 | - | -
O=C(c1cccs1)N1CCN(c2cc(N3CCCC3)c(F)cc2[N+](=O)[O-])CC1 | - | -
COc1ccc(-c2csc(Nc3ccc(N)cc3)n2)cc1 | 88 | -
O=C(CC1CCCC1)N1CCC(c2nc(-c3cccnc3)n[nH]2)CC1 | - | -
COc1cc(/C=C2\CC/C(=C\c3ccc(O)c(OC)c3)C2=O)ccc1O | 61 | -
CC1(C)C(C=C(Cl)Cl)C1C(=O)Nc1cccc(C(=O)O)c1 (configuration not stated) | - | -
Oc1ccc(C2Oc3ccccc3C3CC(c4cccs4)=NN32)cc1O (configuration not stated) | - | -
O=[N+]([O-])c1ccc(N2CCc3ccccc32)c([N+](=O)[O-])c1 | 56 | -
O[C@H]1C[C@H](c2ccccc2)N(Cc2cccs2)C[C@@H]1n1cc(C2CC2)nn1 | 74 | -
CCSc1nnc(-c2nn(C)c3c2CN(C(=O)CC2CCCC2)CC3)n1C | - | -
O=C(Nc1nc2ccccc2n1CCN1CCCC1)c1ccc(Cl)cc1 | - | -
COc1cc(OC)c(-c2nc(-c3ccsc3)c(-c3ccccc3)[nH]2)cc1OC | 68 | -
CC(=O)N1CCc2sc(S(=O)(=O)N3CCN(c4ccccc4)CC3)cc2C1 | - | -
SMILES | mHTT-CaM PPI inh | Pf apPOL inh
Cc1ccc(/C=C2\C(=O)Nc3ccc(Br)cc32)o1 | 75 | -
CC[N+]1(CC(O)COc2ccc(C(C)(C)CC(C)(C)C)cc2)CCCC1 (configuration not stated) | 84.0 | -
CCc1ccc(N2CC(C(=O)NCc3ccc4c(c3)OCO4)CC2=O)cc1 (configuration not stated) | - | -
O=[N+]([O-])c1cccc(C=Nc2ccc(I)cc2)c1O | - | -
CCNC(=O)CN1CCN(Cc2ccc3c(c2)OCO3)CC1 | - | -
COc1cccc(-c2nc(=S)c3c([nH]2)Oc2c(cccc2OC)C3)c1O | 52.9 | -
COc1ccc(OC)c(Nc2nc(CC(=O)NCc3ccc4c(c3)OCO4)cs2)c1 | - | -
COc1ccccc1N1CCN(C(=O)CN(c2cccc(Cl)c2Cl)S(C)(=O)=O)CC1 | - | -
Cc1c(-c2noc(C(=O)NC3CCCCC3)n2)oc2c(C)cccc12 | - | -
CCCCC1=NN(C(=O)c2cccc(Cl)c2)C(O)(C(F)(F)F)C1 (configuration not stated) | - | 57
O=C(CN1CCN(Cc2cccc3ccccc23)CC1)c1ccco1 | - | -
Cc1ccc(C(=O)N2CCCC2c2cccc(F)c2)cc1 (configuration not stated) | - | -
Brc1ccc2c(c1)[C@@H]1C=CC[C@@H]1[C@H](c1ccncc1)N2 | - | .
CC1(C)CC(=O)C=C(Nc2ccc(C(=O)O)cc2)C1 | - | -
COc1cccc2cc(C(N)=O)c(=Nc3ccc(C(N)=O)cc3)oc12 | - | -
O=C1NC(=O)/C(=C/c2ccc(Cl)cc2Cl)S1 | - | -
O=C(Cn1[nH]c2c(cnc3ccc(Cl)cc32)c1=O)Nc1ccc(F)cc1F | 66 | -
O=C(CCOc1ccccc1)N(CCN1CCOCC1)c1nc2c(Cl)cccc2s1 | 87 | -
C#CC1(NC(=O)c2ccccc2C(=O)Nc2cc(C(F)(F)F)cc(C(F)(F)F)c2)CCCCC1 | . | -
O[C@H]1C[C@H](c2ccccc2)N(CC2CCCCC2)C[C@@H]1n1cc(C2CC2)nn1 | 93 | -
O=S1(=O)c2ccc(N3CCSCC3)cc2Oc2ccccc2CN1Cc1cn(Cc2ccc(C(F)(F)F)cc2)nn1 | - | -
O=C(NCCc1c[nH]c2ccccc12)c1cc2nc(-c3ccco3)cc(C(F)(F)Cl)n2n1 | 76 | -
Cc1ccc(C)c(N2CCN(C(=O)c3cn4c(n3)CCCC4)CC2)c1 | 51.0 | -
Cc1ccc(N2CCN(C(C)C(=O)NCC3CCCO3)CC2)cc1 (configuration not stated) | - | -
O=C(Oc1ccc2c(c1)OC(=Cc1ccc3c(c1)OCO3)C2=O)c1ccc2c(c1)OCO2 | - | -
SMILES | mHTT-CaM PPI inh | Pf apPOL inh
CCC[C@H]1[C@@H](OC(=O)NCc2ccc(C(F)(F)F)cc2)CC[C@@]23CCCN2C(=O)CCC[C@@H]13 | 78.5 | -
Cc1cccc(CN2CCCn3nc(C(=O)Nc4ccc(F)cc4C)cc3C2=O)c1 | - | 74
Cn1nc(C(=O)NCc2ccc(F)cc2)c2c1CCN(C(=O)c1cccc(F)c1)C2 | - | -
O=C(CN(C1CCCCC1)S(=O)(=O)c1ccccc1)N1CCCCCC1 | - | -
C=CCn1c(SCC(=O)Nc2ccc(OC)cc2)nnc1C(c1ccccc1)c1ccccc1 | - | 97
O=CNC1CCCc2c1[nH]c1ccc(OCc3ccccc3)cc21 (configuration not stated) | 53.1 | -
NS(=O)(=O)c1ccc(NS(=O)(=O)c2ccc(NC(=O)Nc3ccccc3)cc2)cc1 | 96 | -
Cc1ccc(/C=C(\C#N)c2nc(-c3ccc(Br)cc3)cs2)o1 | - | -
CCCNc1c(N)cc(C(F)(F)F)cc1[N+](=O)[O-] | 55 | -
O=C(c1cccc(Cl)c1)N1CCN(C(C(=O)N2CCCCC2)C2CCCC2)CC1 (configuration not stated) | - | -
CCC(NS(=O)(=O)c1ccc(Cl)c([N+](=O)[O-])c1)C12CC3CC(CC(C3)C1)C2 (configuration not stated) | 99.0 | -
O=C1C(=CC=Cc2ccccc2)Oc2cc(OC(=O)C3CC3)ccc21 | - | -
Cc1nc(C)c(C(=O)OCc2cc(-c3ccc4c(c3)OCCO4)on2)s1 | - | -
Cc1cccc(NC(=O)NCc2ccc3c(c2)cc(C)n3C)c1 | 50.3 | -
CCOc1cc(/C=C2\C(=O)Nc3ccc(Br)cc32)c(Br)cc1OC | - | -
O=C(NCc1cccs1)N1CCN(c2nc3ccc([N+](=O)[O-])cc3s2)CC1 | - | -
CC(=O)C1=C(C)NC(SCC(=O)c2ccc(Cl)c(Cl)c2)=C(C#N)C1c1ccco1 (configuration not stated) | 54 | -
CNC(=O)NC1C(NC(=O)NC)N(C)C(=O)N1C (configuration not stated) | - | -
CC(=O)N1CCc2cc(N3CC(C(=O)Nc4ccc5c(c4)OCCO5)CC3=O)ccc21 (configuration not stated) | - | -
CC1CCN(c2ccc(-c3noc(CN4CCc5ccccc5C4)n3)cn2)CC1 | - | -
Cc1cccc2[nH]c(-c3ccc(NC(=O)c4ccc(N)cc4)cc3)nc12 | - | -
CN(C)c1ccc(/C=C/C=C2/SC(=N)NC2=O)cc1 | 62 | -
CC(C)(C)C(=O)Nc1ccc2c(c1)CC(C(=O)NCc1ccccc1F)CO2 (configuration not stated) | - | -
